LRH-1 inv ag = suppresses constitutive activity of human LRH-1; O00482; HEK293T StAR-luciferase reporter, LRH-1 transfected, 24 h; inhibition, % at 3.6 µM; 360,000 tested, 0.13% active; AID 602396;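 active = inhibition above the mean inhibition of all tested compounds plus 3 SD, cut at about 73% in these data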;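 note: 0% = DMSO wells and 100% = reporter-only cells lacking LRH-1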
NCOA2 inhibitor = inhibits human steroid receptor coactivator 2 | HEK293 GAL4-SRC2 luciferase reporter, luminescence | inhibition, % at 9 µM | 370,000 tested, 0.17% active | AID 651957;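 active = inhibition above the mean inhibition of all tested compounds plus 3 SD, set per campaign, cut at about 52% in these data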;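 note: 0% = DMSO treated cells and 100% = cells given Gossypol at 36 µM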
COUP-TFII inh = NR2F2 (human) inhibition, primary screen; HEK293T NGFI-A luciferase reporter, luminescence; 370,000 tested, 0.7% active; P24468; inhibition, % at 8.6 µM; AID 686940;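 active = inhibition above a per-plate cutoff, mean inhibition of test wells between control levels plus 3 SD, cut at about 38% in these data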;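 note: cells cotransfected with COUP-TFII expression vector driving the NGFI-A reporter; 0% = median of COUP-TF2 test wells and 100% = reporter-only cells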
Efflux pump inh = inhibitors of Candida antifungal efflux pumps expressed in yeast; S. cerevisiae Candida pump triplex, Nile Red efflux; inhibition, % at 10 µM; 330,000 tested, 0.44% active;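 active = plate passing quality check with inhibition over a set limit, or well fluorescence over plate mean plus 4 SD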;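 note: Nile Red retained in pooled yeast measured as flow cytometry median fluorescence; 0% = buffer negative control and 100% = Enniatin B positive control; higher means more Nile Red kept so more efflux inhibition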
NCOA1 inh = inhibitors of human steroid receptor coactivator 1 (SRC1) | HEK293 GAL4-SRC1 luciferase reporter, luminescence | inhibition, % at 3.6 µM | 360,000 tested, 0.12% active | AID 588354;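 active = inhibition above the campaign mean plus 3 SD, with each screening campaign given its own cutoff, cut at about 60% in these data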;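 note: 0% = DMSO treated cells and 100% = gossypol at 36 µM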
NCOA3 inh = human NCOA3 inhibition; Q9Y6Q9; HEK293 GAL4-SRC3 luciferase reporter, luminescence; inhibition, % at 3.6 µM; 360,000 tested, 0.17% active;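 active = inhibition above a per-campaign cutoff, the mean of all compounds plus 3 SD, cut at about 60% in these data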;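 note: 0% = DMSO-treated cells and 100% = gossypol-treated cells at 36 µM; higher means less SRC3-driven luciferase light from the GAL4 reporter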
Target sequence (Q9Y6Q9 whole entry, looked up, the tested form may be a part): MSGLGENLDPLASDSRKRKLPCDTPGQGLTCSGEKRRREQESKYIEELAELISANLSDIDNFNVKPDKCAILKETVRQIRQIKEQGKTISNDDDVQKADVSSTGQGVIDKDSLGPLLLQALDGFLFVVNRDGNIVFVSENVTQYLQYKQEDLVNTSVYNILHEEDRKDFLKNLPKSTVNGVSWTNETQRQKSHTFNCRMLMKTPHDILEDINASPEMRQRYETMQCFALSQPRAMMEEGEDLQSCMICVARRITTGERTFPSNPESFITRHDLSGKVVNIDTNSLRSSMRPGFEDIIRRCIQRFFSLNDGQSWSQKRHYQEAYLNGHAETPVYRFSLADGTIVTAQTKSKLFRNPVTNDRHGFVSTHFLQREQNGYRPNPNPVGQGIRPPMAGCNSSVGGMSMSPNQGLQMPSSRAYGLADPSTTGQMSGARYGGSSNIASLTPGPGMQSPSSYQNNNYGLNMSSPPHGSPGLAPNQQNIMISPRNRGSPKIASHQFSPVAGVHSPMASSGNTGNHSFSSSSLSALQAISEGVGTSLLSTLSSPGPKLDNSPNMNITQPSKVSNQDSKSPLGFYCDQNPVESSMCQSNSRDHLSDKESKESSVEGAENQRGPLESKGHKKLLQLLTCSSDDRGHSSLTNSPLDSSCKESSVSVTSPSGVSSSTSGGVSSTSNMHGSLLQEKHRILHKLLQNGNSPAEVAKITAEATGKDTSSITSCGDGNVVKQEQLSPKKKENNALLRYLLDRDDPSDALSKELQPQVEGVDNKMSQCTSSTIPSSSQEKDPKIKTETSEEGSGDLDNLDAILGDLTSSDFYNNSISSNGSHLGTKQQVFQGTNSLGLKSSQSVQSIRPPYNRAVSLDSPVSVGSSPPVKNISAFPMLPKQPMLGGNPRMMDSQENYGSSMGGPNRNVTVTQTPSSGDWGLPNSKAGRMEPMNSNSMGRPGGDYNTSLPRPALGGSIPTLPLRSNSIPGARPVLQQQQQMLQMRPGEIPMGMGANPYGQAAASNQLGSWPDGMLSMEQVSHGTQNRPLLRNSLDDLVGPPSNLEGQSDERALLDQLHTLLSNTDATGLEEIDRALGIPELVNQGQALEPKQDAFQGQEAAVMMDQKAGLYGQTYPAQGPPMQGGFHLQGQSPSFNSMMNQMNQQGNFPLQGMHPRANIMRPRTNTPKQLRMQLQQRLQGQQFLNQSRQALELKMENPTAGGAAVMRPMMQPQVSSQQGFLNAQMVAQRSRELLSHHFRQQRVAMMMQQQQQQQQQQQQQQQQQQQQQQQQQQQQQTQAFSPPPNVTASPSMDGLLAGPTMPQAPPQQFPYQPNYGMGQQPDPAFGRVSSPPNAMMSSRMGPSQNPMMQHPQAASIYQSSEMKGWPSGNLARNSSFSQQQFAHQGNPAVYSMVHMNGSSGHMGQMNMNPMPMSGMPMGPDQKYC
Gal4-VP16 ctr = VP16 inhibition counter-screen for COUP-TFII | shares compounds with COUP-TFII inh | inhibition, % at 8.5 µM | 2,500 tested, 25% active | HEK293 Gal4-VP16 luciferase reporter, luminescence; in the data active = inhibition above about 13%
COUP-TFII conf = confirmation of human COUP-TFII (NR2F2) inhibitors; shares compounds with COUP-TFII inh; HEK293 NGFI-A luciferase reporter, luminescence; inhibition, % at 8.5 µM; 2,500 tested, 45% active; AID 687008;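 active = mean inhibition over three repeats above a set limit taken from the earlier primary screen, cut at about 38% in these data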;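 note: 100% = cells given the luciferase reporter alone without the COUP-TF2 vector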
* hit, by the source's call; . = no result shown. Only some compounds are listed: those with a hit (about 1.2% of all), similar ones and a draw of the others.

SMILES	LRH-1 inv ag	NCOA2 inhibitor	COUP-TFII inh	Efflux pump inh	NCOA1 inh	NCOA3 inh	Gal4-VP16 ctr	COUP-TFII conf
O=C(NCCc1cccc(Cl)c1)c1ccc(OC2CCN(Cc3ccccn3)CC2)cc1	29	37	61*	.	51	28	-38	40*
O=C(/C(=C/O)N=Nc1ccccc1)c1ccco1	4	-1	-9	0	-4	17	.	.
Cc1ccc(NC(=O)C2CCN(S(=O)(=O)c3ccc4c(c3)NC(=O)C(C)S4)CC2)cc1Cl (centres undefined)	1	18	64*	-1	13	21	13	47*
Cc1ccc(-n2nc3c(=O)n(C(C)C(=O)NCCC4=CCCCC4)nc(C)c3c2C)cc1 (centres undefined)	39	38	71*	0	13	35	4	62*
CCCC(=O)NC(c1ccc(Cl)cc1Cl)c1ccc2cccnc2c1O (centres undefined)	27	36	-18	0	28	37	.	.
Cn1c(=O)[nH]c(=O)c2c1nc(CN1CCN(c3cccc(Cl)c3)CC1)n2CCCc1ccccc1	-7	8	7	0	-13	2	.	.
O=C(Nc1ncc([N+](=O)[O-])s1)c1ccc2c(c1)OCO2	-58	44	33	0	-9	2	.	.
Cc1ccc(Cl)cc1N1CCN(C(=O)CSc2nnc3n2C(C)(C)Cc2ccccc2-3)CC1	13	16	63*	0	24	15	9	50*
COC(=O)c1sc2nc(CN3CCN(c4ccc(OC)cc4)CC3)[nH]c(=O)c2c1C	-14	-7	3	0	5	14	.	.
O=C(NNC(=O)c1ccccc1C(=O)O)c1ccc(-c2ccccc2)cc1	.	-30	-3	0	.	.	.	.
CCn1cc(CNC(=O)c2ccc(OC3CCN(Cc4ccccn4)CC3)cc2)cn1	-10	22	31	0	17	3	.	.
CCOC(=O)N1CCN(C(=O)CSCC(=O)Nc2nc(-c3ccc(-c4ccccc4)cc3)cs2)CC1	-21	25	68*	1	-9	8	-101	71*
CCN1/C(=C/C=C/C=C/C=C/c2sc3ccccc3[n+]2CC)Sc2ccccc21	3	29	-3	0	12	14	.	.
COc1ccc(CC2CCN(c3ncnc4sccc34)CC2)cc1	.	.	68*	.	.	.	-3	59*
COc1ccc(C2=C/C(=C\c3cccc(OC(C)=O)c3)C(=O)O2)cc1	-7	-14	7	0	13	6	.	.
COc1ccc2cc3c(N)nn(C(=O)Cc4c[nH]c5ccccc45)c3nc2c1	55	56*	42*	0	79*	51	24*	21
O=C(O)c1cc(-c2ccccc2)n(-c2ccc(Cl)cc2Cl)n1	6	-6	1	0	-5	-17	.	.
COc1ccc(CNc2nc3ccc(C)cc3s2)c(OC)c1OC	-14	-12	2	0	-20	-4	.	.
O=C(Nc1ccc(Oc2ccccc2)cc1)c1csc([C@@H]2O[C@H](CO)[C@@H](O)[C@H]2O)n1	37	28	66*	.	33	-15	7	51*
CN1CC(=O)N(CC(=O)Nc2ccc(Br)cc2F)C1=O	29	0	14	0	-11	5	.	.
Cc1cc(C(=O)NCC2COc3ccccc3O2)c2ccccc2n1 (centres undefined)	-4	-19	38*	0	10	19	4	5
O=C(Nc1ccc(-c2cn3ccsc3n2)cc1)c1ccc(F)c(S(=O)(=O)N2CCOCC2)c1	-36	30	47*	1	4	29	-22	-13
S=C(NCCSCc1ccc(Cl)cc1Cl)Nc1ccccc1	16	14	10	0	-21	14	.	.
Cn1c(COc2ccccc2O)[n+](C)c2ccccc21	20	0	0	0	7	-9	.	.
COc1ccc(CCNC(=O)c2ccc(CS(=O)(=O)c3ccc(Cl)cc3)o2)cc1OC	31	15	49*	1	11	25	1	27
SMILES	LRH-1 inv ag	NCOA2 inhibitor	COUP-TFII inh	Efflux pump inh	NCOA1 inh	NCOA3 inh	Gal4-VP16 ctr	COUP-TFII conf
CC(=O)c1ccc(OCC(=O)Nc2nnc(C3CC3)s2)cc1	24	1	-11	.	-3	-15	.	.
CCS(=O)(=O)N1CCN(Cc2ccncc2)CC1	-12	10	-1	0	-5	21	.	.
CC1CCCC(C)N1S(=O)(=O)c1ccc(S(=O)(=O)N2CCOCC2)cc1 (centres undefined)	2	-6	4	0	-38	16	.	.
CCCCNC(=O)C1c2ccccc2C(=O)N(c2ccc(OC)cc2)C1c1ccc(OC)cc1 (centres undefined)	7	-20	-13	0	-1	-18	.	.
Cc1ccc(CNC(=O)c2cccc(-n3cnnn3)c2)cc1	1	-2	-6	0	3	4	.	.
Cc1ccc2[nH]c3c(N4CCN(Cc5ccc6c(c5)OCO6)CC4)ncnc3c2c1	.	7	1	.	.	.	.	.
CN(C)C(CNC(=O)c1ccc(Cl)c(S(=O)(=O)N2CCCCCC2)c1)c1ccccc1 (centres undefined)	29	9	63*	0	11	19	-1	35
Cc1nn(C(C)(C)C)c(C)c1/C=N/OC(=O)Nc1ccc(Cl)c(Cl)c1	25	70*	69*	0	60	79*	49*	84*
Cc1ncoc1C(=O)NC1CCCc2c1cnn2-c1ccc(C(C)(C)C)cc1 (centres undefined)	36	16	60*	.	22	41	7	65*
COc1cccc(CCN2CCC(CNS(=O)(=O)c3cc(-c4cc(C)no4)ccc3C)CC2)c1	9	24	41*	0	-12	27	0	26
CCCOc1ccc(/C=N/Nc2ccccc2[N+](=O)[O-])c(O)c1	-3	-17	44*	0	36	47	-48	46*
Cc1ccc(-n2ncc3c(=O)n(Cc4cccnc4)cnc32)cc1	-11	-5	10	.	-11	-7	.	.
Cc1ccc(S(=O)(=O)CCSc2n[nH]c(=O)n2-c2ccccc2)cc1	16	10	13	0	-13	5	.	.
COc1cc(CNCCN2CCOCC2)ccc1OCc1c(Cl)cccc1Cl	.	.	.	0	.	.	.	.
